JMJD2A Tudor inh: qHTS Assay for Inhibitors of JMJD2A-Tudor Domain | Potency, µM (top dose mostly 114 µM), for the others: at the highest dose activity change, negative = inhibition, hits mostly inhibitors | 390,000 compounds, 4.4% hits | AlphaScreen JMJD2A-Tudor / H3K4me3 peptide binding | AID 504339, 2011; further: on the % scale 0 is the no-effect control and ±100 the full control effect; nearly all actives have a fitted effect of over 50% in size
Target sequence (O75164 whole entry, looked up, the tested form may be a part): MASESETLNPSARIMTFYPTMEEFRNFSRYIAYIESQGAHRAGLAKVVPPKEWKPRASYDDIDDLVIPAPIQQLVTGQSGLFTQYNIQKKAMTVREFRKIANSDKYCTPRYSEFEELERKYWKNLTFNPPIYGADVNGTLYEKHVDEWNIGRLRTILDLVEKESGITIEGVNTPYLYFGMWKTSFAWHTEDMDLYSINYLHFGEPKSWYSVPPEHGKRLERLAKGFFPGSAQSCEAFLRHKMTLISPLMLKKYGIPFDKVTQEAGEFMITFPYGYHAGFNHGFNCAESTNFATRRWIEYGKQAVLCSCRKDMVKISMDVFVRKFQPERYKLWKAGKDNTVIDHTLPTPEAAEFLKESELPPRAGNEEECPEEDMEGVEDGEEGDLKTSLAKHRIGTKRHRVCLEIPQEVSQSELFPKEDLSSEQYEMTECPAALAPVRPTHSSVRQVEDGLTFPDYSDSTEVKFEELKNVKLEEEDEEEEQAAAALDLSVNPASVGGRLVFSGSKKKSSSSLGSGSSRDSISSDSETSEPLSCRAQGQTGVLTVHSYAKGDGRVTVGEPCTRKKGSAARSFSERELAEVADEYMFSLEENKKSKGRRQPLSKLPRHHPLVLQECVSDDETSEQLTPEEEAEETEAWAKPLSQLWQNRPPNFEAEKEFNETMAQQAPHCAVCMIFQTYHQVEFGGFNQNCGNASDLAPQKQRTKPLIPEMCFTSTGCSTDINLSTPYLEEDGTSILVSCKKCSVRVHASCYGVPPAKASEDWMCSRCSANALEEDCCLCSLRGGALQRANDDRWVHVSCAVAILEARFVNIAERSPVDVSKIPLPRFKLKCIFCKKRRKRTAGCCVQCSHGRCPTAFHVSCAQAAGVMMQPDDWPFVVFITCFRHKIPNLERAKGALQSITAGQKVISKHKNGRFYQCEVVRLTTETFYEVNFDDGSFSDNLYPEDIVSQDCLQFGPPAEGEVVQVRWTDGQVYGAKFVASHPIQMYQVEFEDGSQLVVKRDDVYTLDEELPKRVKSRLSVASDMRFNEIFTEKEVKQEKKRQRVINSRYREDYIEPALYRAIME
HP1b binding inh: HTS for Inhibitors of HP1-beta Chromodomain Interactions with Methylated Histone Tails; Chromobox protein homolog 1 (Homo sapiens), P83916; AlphaScreen HP1-beta / biotin-H3K9me3 peptide binding; Potency, µM (doses to about 114 µM), without a hit: at the top dose activity change, negative = inhibition, actives largely listed as inhibitors; 390,000 compounds, 0.56% hits; further: nearly all actives have a fitted effect of over 70% in size
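Compound inhibition of the preformed complex between 50 nM HP1-beta and 50 nM biotinylated H3K9me3 peptide was read by AlphaScreen. Buffer was PBS pH 7.4 with 0.01% Tween-20. Incubations ran 30 min at room temperature, with 10 ug/mL donor/acceptor beads.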
G9a inh: qHTS Assay for Inhibitors of Histone Lysine Methyltransferase G9a; 350,000 compounds, 8.8% hits; Potency, µM (titrated, usually from 102 µM), for the others: top-dose activity, negative = inhibition, usual class: inhibitors; Histone-lysine N-methyltransferase EHMT2 (Homo sapiens), Q96KQ7; G9a H3K9 monomethylation, AlphaScreen, 2 h; further: on the % scale 0 is the no-effect control and ±100 the full control effect; nearly all actives have a fitted effect of over 75% in size
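Chemiluminescent proximity detection of H3K9 monomethylation, read after 10 min bead incubation in the dark. Reaction: 20 nM G9a, 500 nM biotin-H3K9 peptide, 20 uM SAM cofactor, 2 h, room temperature, following 15 min enzyme-compound preincubation.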
12-LOX inh: Primary qHTS assay for inhibitors of human arachidonate 12S-lipoxygenase (ALOX12): Round 2; Polyunsaturated fatty acid lipoxygenase ALOX12 (Homo sapiens), P18054; Potency, µM (highest dose often 108 µM), for the others: at the top dose activity change, negative = inhibition, actives largely listed as inhibitors; AID 1671190, 2021; purified 12hLO, xylenol orange hydroperoxide absorbance; 580,000 compounds, 1.1% hits; further: on the % scale 0 is the no-effect control and ±100 the full control effect
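Purified human 12hLO at 150 nM in 25 mM Hepes, 0.01% Triton X-100, pH 7.0, preincubated 15 min at room temperature with compound. Reaction started with 40 uM arachidonic acid, 30 min at room temperature. Hydroperoxide measured by Fe-xylenol orange, 573/405 nm absorbance ratio.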
PLK1 PBD block: qHTS for Inhibitors of PLK1-PDB (polo-like kinase 1 - polo-box domain): Primary Screen; Plk1 PBD binding of FITC phosphopeptide, fluorescence polarization; 360,000 compounds, 2.8% hits; Potency, µM, for inactives: max response, negative = inhibition, hits mostly inhibitors; further: series mostly up to about 57 µM; on the % scale 0 is the no-effect control and ±100 the full control effect; nearly all actives have a fitted effect of over 65% in size
BAZ2B block: qHTS Assay for Inhibitors of BAZ2B; Bromodomain adjacent to zinc finger domain protein 2B (Homo sapiens), Q9UIF8; AlphaScreen BAZ2B-H3K14Ac peptide displacement; Potency, µM (highest dose often 114 µM), inactives show at the top dose activity change, negative = inhibition, actives largely listed as inhibitors; 360,000 compounds, 4.4% hits; AID 504333, 2011; further: on the % scale 0 is the no-effect control and ±100 the full control effect; nearly all actives have a fitted effect of over 60% in size
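Compounds, titrated to a top concentration of 110 uM, were incubated 30 min at room temperature with preformed BAZ2B/acetyl-K14 H3 peptide complex (50 nM each). Proximity signal was measured by AlphaScreen after 20 min with beads.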
* hit, by the source's call; u = inconclusive; x = no result shown; ! = a repeat was not active; [ ] = another dose, or the depositor's remark. The list is not random: actives were taken first. Their share in the collection is about 9%. The call rests on the fitted dose curve; in most records, active means well fitted curve in the direction sought with a large enough effect; inconclusive means small, poorly fitted or top-dose-only effect, or another doubt; inactive means no such curve, though single readings can be large; an effect the other way counts as inactive or inconclusive. Potency means the concentration at half of the fitted maximal effect.

SMILES | JMJD2A Tudor inh | HP1b binding inh | G9a inh | 12-LOX inh | PLK1 PBD block | BAZ2B block
Cc1cccc(OC(=O)n2c(=S)oc3cc(Cl)ccc32)c1 | 79.4µM* | 3.4% | 2.82µM* | u | 29.9µM* | -14.9%
CCCSc1nc(O)c(C(c2ccc(OC)c(O)c2)c2c(O)nc(SCCC)n(C)c2=O)c(=O)n1C | -10.1% | 13.8% | 10µM* | u | 9.47µM* | -8.3%
CC(=O)c1ccc(-n2c(=O)[nH]c(=O)c3c(N)c(C(=O)c4ccc(Cl)cc4)sc32)cc1 | -6.2% | 41.1% | 35.9%[12.7 µM] | -12.8% | -10.3% | -17.3%
Cc1cc(-c2nnc(SCC(=O)Nc3ccccn3)o2)no1 | u | 18.7% | 41.1%[59 µM] | 9.7% | u | -11.8%
COc1ccc(-c2c3c(=O)n(C)c(=O)n(C)c3c3c(-c4cccc(C)c4)nc4ccccc4n23)cc1 | -24.4% | 26.7% | u | -18.1% | x | -20.2%
Cc1ccccc1-n1ncc(C(C)NC(=O)c2ccccc2)c1C (stereo not given) | -0.3% | 31.3% | 12.5% | -1.2% | 0.1% | 3.7%
O=C(Nc1ccc(Cl)cc1)Nc1cc(S(=O)(=O)N2CCOCC2)ccc1N1CCCC1 | -33.1% | 3.2% | 39.8µM* | u | -11.1% | -33.4%
c1cn2cc(CN3CCOCC3)nc2s1 | -16.9% | 15.1% | -42.5%[59 µM] | 0.6% | 2.3% | 6.4%
CCCNC(=O)c1cnc2sc(N3CCCCC3)nn2c1=O | 8.1% | 18.9% | 10.0%[59 µM] | -27.6% | x | -1.8%
COc1cccc(CNC(=O)CCNS(=O)(=O)c2ccc3c(c2)CC(C)N3C(C)=O)c1 (stereo not given) | u | 25.5% | 12.2%[59 µM] | 3.1% | 26.7µM* | -8.7%
CCCN(CCC)C(=O)c1ccc2c(c1)S(=O)(=O)c1ccccc1C2=O | u | 4.5% | 79.4µM* | 5.7% | -4.5% | -33.5%
O=C(O)C1CCCCC1C(=O)NCCc1c[nH]c2ccccc12 (stereo not given) | -9.1% | 5.2% | 18.8%[12.7 µM] | 0.0% | -12.7% | 9.2%
CN(C)c1ccc2nc3c(=O)[nH]c(=O)nc-3n(CC(O)C(O)C(O)CO)c2c1 (stereo not given) | -30.3% | u | 50.1µM* | 0.0% | -1.3% | 39.8µM*
CCCCCCC(=O)OCC(=O)c1ccc2c(c1)NC(=O)CO2 | -8.8% | 44.4% | -4.7% | -8.7% | 9.47µM* | -11.6%
COC(=O)C(C)N1C(=O)S/C(=C/c2cc(C)n(C(C)C)c2C)C1=O (stereo not given) | u | -21.9% | -2.5% | u | -4.1% | -2.3%
Cc1cccc(C(=O)Nc2ccc(Cl)cc2C(F)(F)F)c1C | x | x | x | -6.1% | x | x
Cc1[nH]cnc1-c1nccn1CCN1N=C(c2ccccc2)CCC1=O | x | x | x | 73.8% | x | x
Cc1cc(Cl)c(OCCOCCN2CCNCC2)c(Cl)c1 | -4.7% | 30.6% | x | u | 4.0% | x
CC1CCc2cc(F)ccc2N1C(=O)CSc1nnc2c(n1)[nH]c1ccccc12 (stereo not given) | -2.3% | 21.4% | 4.4% | -21.0% | -2.7% | -5.3%
O=C(c1cccc(S(=O)(=O)N2CCCC2)c1)N1CCN(S(=O)(=O)c2cccc(Cl)c2)CC1 | -19.3% | 12.6% | x | -0.2% | -14.0% | x
O=C(Nc1ccc(C(=O)OCc2cc(=O)n3ccsc3n2)cc1)c1cccc(F)c1 | -7.0% | 45.5% | 5.6%[12.7 µM] | -8.1% | x | -9.0%
COCCOC1CCN(C(=O)C2CCC(=O)N(CCc3ccc(OC)cc3)C2)CC1 (stereo not given) | 2.8% | 30.2% | 17.7%[59 µM] | 18.2% | -6.9% | -19.6%
c1ccc(-c2cnc(CSc3ncnc4sccc34)o2)cc1 | -1.4% | 88.9% | 14.1µM* | u | u | 5.3%
Nc1ccccc1SCC(=O)Nc1nccs1 | 3.7%[57.1 µM] | 34.1% | u | -26.8% | -15.1% | -2.3%
Cc1cc(C(=O)Nc2ccccc2C(=O)N2CCCCC2)ccc1[N+](=O)[O-] | -10.5% | 16.8% | 9.3% | -11.3% | -29.0% | -19.4%
SMILES | JMJD2A Tudor inh | HP1b binding inh | G9a inh | 12-LOX inh | PLK1 PBD block | BAZ2B block
Cc1nnc(SC/C=C/c2ccccc2)n(N)c1=O | 2.2% | 13.8% | -1.4% | -1.4% | -1.7% | -31.9%
Cc1ccc(S(=O)(=O)NCC(C)NS(=O)(=O)c2ccc(C)cc2)cc1 (stereo not given) | -7.1% | 61.1% | u | -7.3% | -7.0% | u
CC(C)(C)c1cc(-c2csc(Nc3ccccc3)[n+]2Cc2ccc(C(=O)O)cc2)cc(C(C)(C)C)c1O | 39.8µM* | 44.7µM* | 39.8µM* | x | 21.2µM* | 39.8µM*
Fc1cccc(Cc2c(-c3ccco3)nc3c(Cl)cc(C(F)(F)F)cn23)c1 | x | x | x | u | 11.9µM* | x
CC(C)CCn1nnnc1C(c1ccc(F)cc1)N1CCN(C(=O)c2ccco2)CC1 (stereo not given) | -11.8% | 44.5% | 50.1µM* | -20.8% | -7.9% | -35.5%
COc1ccc(CN(CCC#N)C(=S)NC(=O)c2ccccc2)cc1 | -32.0% | 20.5% | 39.8µM* | 0.0% | -2.7% | -34.5%
COc1cc(CNC(C)C)ccc1OCC(=O)Nc1cccc2ccccc12 | -12.4% | 32.7% | 9.8% | 450.4% | 1.9% | -19.8%
O=C(CSc1ncn[nH]1)OCN1C(=O)c2ccccc2C1=O | -2.2% | 30.5% | 35.5µM* | u | -3.7% | -2.0%
CC(C)CCOc1cccc(C2c3c(oc4ccccc4c3=O)C(=O)N2CCCN2CCOCC2)c1 (stereo not given) | -25.4% | 42.0% | x | -0.2% | -25.4% | x
CCN(CC)c1ccc(/C=N/NC(=O)C(O)(c2ccccc2)c2ccccc2)o1 | x | x | 28.2µM* | x | x | -8.1%
CN(C)N1C(N)=C(C#N)C(c2ccc(Br)cc2)C2=C1CC(C)(C)CC2=O (stereo not given) | -9.8% | 8.4% | 8.0% | 1.4% | 5.3% | -22.1%
CCOC(=O)C1CCCCN1Cc1ccc(F)cc1 (stereo not given) | 4.47µM* | u | 10µM* | u | -0.5% | 50.1µM*
COc1cccc(/C=N/NC(=S)Nc2cccc(C(=O)O)c2)c1O | 15.8µM* | 41.3% | 39.8µM* | u | -19.0% | x
Cc1noc(C)c1S(=O)(=O)N1CCCOCCNC(=O)[C@@H]2CCC[C@@H]21 | x | x | x | 34.4% | x | x
c1ccc(CNc2nc(N3CCN(Cc4ccccc4)CC3)nc3ccccc23)cc1 | -33.8% | -2.5% | u | u | -10.8% | 50.1µM*
C[C@H](NC[C@H](O)CP(=O)(O)Cc1ccccc1)c1ccc(Cl)c(Cl)c1 | x | x | -4.8%[59 µM] | 20µM*! | x | x
Cc1ccc(S(=O)(=O)NNC(=O)c2ccccc2O)cc1 | 3.16µM* | 4.4% | -8.5%[59 µM] | -17.1% | -3.6% | 0.8%
CC1(C)NC(=O)N(CC(=O)OCc2cc(=O)n3cc(Br)ccc3n2)C1=O | -2.9% | 20.9% | 0.1% | 3.2% | 4.7% | x
Cc1ccsc1C(=O)N1CCCN(C)c2ccccc21 | x | x | x | -11.3% | x | x
